{
  "source": "PubChem BioAssay (EPA / NIEHS)",
  "note": "The source made the active and inactive calls. The calls were made as follows: active = hit-call score of the fitted dose curve at least 0.9, where 1 is the maximum; inactive = score below 0.9.",
  "data": [
    {"read-out": "Cytochrome P450 4A22 (Homo sapiens) (UniProt Q5TCH4)", "assay": "LTEA_HepaRG_CYP4A22: Life Technologies and Expression Analysis (LTEA) Assay for Cytochrome P450 4A22 (CYP4A22) using HepaRG (AID 2283495)", "conditions": "mRNA level, 48 h; actives raise or lower the signal", "experimental": "LTEA_HepaRG is a cell based, multiplexed-readout assay that uses HepaRG, a human liver cell line, with measurements taken at 48 hours after chemical dosing on a 96-well plate.LTEA_HepaRG_CYP4A22 is one of 102 assay component(s) measured in the LTEA HepaRG cell culture assay. It is a marker of NR mediated metabolism.Data from the assay component LTEA_HepaRG_CYP4A22 was analyzed into 1 endpoint. This assay endpoint, LTEA_HepaRG_CYP4A22, was analyzed with bidirectional fitting relative to DMSO as the negative control and baseline of activity. Using a type of inducible reporter, measures of mRNA induction for gain or loss-of-signal activity can be used to understand regulation of transcription factor activity. To generalize the intended target to other relatable targets, this assay endpoint is annotated to the cyp intended target family, where the subfamily is xenobiotic metabolism.\nA total of 1060 chemcials from the ToxCast library were tested in eight-point concentration-response experiments. Cell culture and cytotoxicity assays were conducted at Thermo Fisher Scientific's Custom Services facility (Madison, WI). A single lot of human HepaRG cells (Thermo Fisher Scientific, Frederick, MD) was used for the cell culture experiments. 96-well format collagen type I coated plates of human HepaRG cells were prepared using established methods. Briefly, cryopreserved HepaRG cells were thawed, plated at a density of approximately 100,000 cells/well in HepaRG Thaw, Plate, and General Purpose media (HPRG770, Thermo Fisher Scientific), and incubated for 48 hours. 0.5% DMSO was selected as vehicle control to balance the requisite need of DMSO in HepaRG cultures to maintain differentiation (for example, baseline metabolism, proportions of hepatocytes vs. cholangiocytes), while enabling further hepatic receptor pathway activation (for example, PXR and CAR) in response to chemical exposure. 48 hours after plating, the culture medium was replaced with HepaRG Serum-Free Incudtion Media. Cells were exposed to each test chemical in duplicate and maintained in CO2 incubators for another 48 hours. Chemical plates were thawed to room temperature and 200x concentrations of treatment groups were prepared. 8-point conentration-reponse curves were made with the highest exposure at 100 uM, followed by half-log dilutions, all in 0.5% DMSO. Each test plate contained variouse controls, induction positive controls (1mM phenobarbital), cytotoxicity positive controls ([…] aflatoxin B1), vehicle controls (0.5% DMSO), and total lysis controls (0.5% DMSO). Cell morphology images were taken using an Essen IncuCyte FLR automated microscope, with six 96-well plates imaged in about 24 minutes. Images were captured and exported and JPEG files. Spent culture media was transfered to black-well plates for the LDH assay, and remaining media was sorted at -80 C for later use. Cells were treated with RLT buffer and frozen until shipped for gene expression analysis. Total RNA was isolated from the cell suspension in 75 uL of Buffer RLT (Qiagen, Germantown, MD 20874) by Quintiles/Expression Analysis (Durham, NC) using a custom isolation procedure. Total RNA from each plate well was transferred to a preamplification plate. Fluidigm's 96.96 Dynamic ArrayTM (Fluidigm, Amsterdam, the Netherlands) technology was used for gene expression analyses by quantitative reverse transcription polymerase chain reaction (qRT-PCR, performed by Quintiles/Expression Analysis, Durham, NC)89. Standard TaqManTM Assays (Applied Biosystems/ThermoFisher Scientific, Foster City, CA) were used to assess the expression of 93 genes selected based on their selectivity and sensitivity to important hepatic receptors known to be modulated by environmental chemicals; importance in human hepatocyte functionality; and hepatotoxicity. […]", "values": [
      {"smiles": "CC(=O)NC1(c2cccc(F)c2)CCN(CC[C@@]2(c3ccc(Cl)c(Cl)c3)CN(c3ccccc3)C(=O)CO2)CC1", "AC50": "3.17 µM (active)"},
      {"smiles": "CCCCC(CC)COC(=O)CCCCC(=O)OCC(CC)CCCC", "note": "(stereo not given)", "outcome": "inactive"},
      {"smiles": "CCCCCCCC(=O)O", "outcome": "inactive"},
      {"smiles": "O=C(O)Cc1cc(I)c(Oc2cc(I)c(O)c(I)c2)c(I)c1", "AC50": "54.5 µM (active)"},
      {"smiles": "CCCCCCCCOC(=O)CCCCCCCCC(=O)OCCCCCCCC", "outcome": "inactive"},
      {"smiles": "CC(C)(C)c1cc(C(C)(C)C)c(O)c(C(C)(C)C)c1", "outcome": "inactive"},
      {"smiles": "Nc1cccc2c(N)cccc12", "outcome": "inactive"},
      {"smiles": "CC(C)CCCCCCOC(=O)CCCCC(=O)OCCCCCCC(C)C", "outcome": "inactive"},
      {"smiles": "O=C(OCCOCCOC(=O)c1ccccc1)c1ccccc1", "outcome": "inactive"},
      {"smiles": "CCCCC(CC)COC(=O)CCCCC(=O)OCc1ccccc1", "note": "(stereo not given)", "outcome": "inactive"},
      {"smiles": "CC#C[C@]1(O)CC[C@H]2[C@@H]3CCC4=CC(=O)CCC4=C3[C@@H](c3ccc(N(C)C)cc3)C[C@@]21C", "AC50": "24.2 µM (active)"},
      {"smiles": "C=C(C)C(=O)OCCC(F)(F)C(F)(F)C(F)(F)C(F)(F)C(F)(F)C(F)(F)F", "outcome": "inactive"},
      {"smiles": "COc1ccc([N+](=O)[O-])cc1N", "outcome": "inactive"},
      {"smiles": "CC(O)CO", "note": "(stereo not given)", "outcome": "inactive"},
      {"smiles": "CN(C)C=O", "outcome": "inactive"},
      {"smiles": "O=C(O)c1ccccc1C(c1ccc(O)cc1)c1ccc(O)cc1", "outcome": "inactive"},
      {"smiles": "CCCCCCCCCCCCN1CCCC1=O", "outcome": "inactive"},
      {"smiles": "C#C[C@]1(O)CC[C@H]2[C@@H]3CCC4=CC(=O)CC[C@@H]4[C@H]3CC[C@@]21C", "outcome": "inactive"},
      {"smiles": "CCN(CC)CCNc1ccc(CNC=O)c2sc3ccc(OC)cc3c(=O)c12", "AC50": "25.7 µM (active)"},
      {"smiles": "CCc1ccc(CCOc2ccc(CC3SC(=O)NC3=O)cc2)nc1", "note": "(stereo not given)", "AC50": "84 µM (active)"},
      {"smiles": "CC(C)(C)c1cccc(C(C)(C)C)c1O", "outcome": "inactive"},
      {"smiles": "CCC(=C(c1ccc(O)cc1)c1ccc(OCCN(C)C)cc1)c1ccccc1", "outcome": "inactive"},
      {"smiles": "CCCOC(=O)c1ccc(O)cc1", "outcome": "inactive"},
      {"smiles": "O=c1c(-c2ccc(O)cc2)coc2cc(O)ccc12", "outcome": "inactive"},
      {"smiles": "ClC1=C(Cl)C(Cl)(Cl)C(Cl)=C1Cl", "outcome": "inactive"},
      {"smiles": "CCc1nn(C2CCCCC2)c2cc(C3(C#N)CCC(C(=O)O)CC3)ccc12", "note": "(stereo not given)", "AC50": "56.7 µM (active)"},
      {"smiles": "O=[N+]([O-])c1ccc(O)cc1", "outcome": "inactive"},
      {"smiles": "OCCC(F)(F)C(F)(F)C(F)(F)C(F)(F)C(F)(F)C(F)(F)C(F)(F)C(F)(F)F", "outcome": "inactive"},
      {"smiles": "NC(=O)N(O)[C@@H]1C=C[C@H](Oc2cccc(Oc3ccc(F)cc3)c2)C1", "AC50": "25.6 µM (active)"},
      {"smiles": "OCCC(F)(F)C(F)(F)C(F)(F)C(F)(F)C(F)(F)C(F)(F)F", "outcome": "inactive"},
      {"smiles": "Cc1oc(-c2ccccc2)nc1CCOc1ccc(C[C@H](Nc2ccccc2C(=O)c2ccccc2)C(=O)O)cc1", "AC50": "0.189 µM (active)"},
      {"smiles": "OC1CCCCC1", "outcome": "inactive"},
      {"smiles": "CCCCOCCO", "outcome": "inactive"},
      {"smiles": "C[C@@H]1C[C@H]2[C@@H]3CCC4=CC(=O)C=C[C@]4(C)[C@@]3(F)[C@@H](O)C[C@]2(C)[C@@]1(O)C(=O)COP(=O)(O)O", "outcome": "inactive"},
      {"smiles": "c1ccc2c(c1)Cc1ccccc1-2", "outcome": "inactive"},
      {"smiles": "CC1=C(/C=C/C(C)=C/C=C/C(C)=C/C(=O)O)C(C)(C)CCC1", "AC50": "10.2 µM (active)"},
      {"smiles": "CCC(C)(C)C1CCC(O)CC1", "note": "(stereo not given)", "outcome": "inactive"},
      {"smiles": "N#C[C@@H]1CC(F)(F)CN1C(=O)CNC1CC2CCC(C1)N2c1ncccn1", "note": "(stereo not given in full)", "outcome": "inactive"},
      {"smiles": "Cc1cc(CCN2CCN(c3nsc4ccccc34)CC2)cc2c1NC(=O)CC2(C)C", "AC50": "58.6 µM (active)"},
      {"smiles": "CCCOc1sc(C(=O)N2CCC(c3cc(CN)ccc3F)CC2)c(C)c1Br", "outcome": "inactive"}
    ]}
  ]
}
